Data published in PubChem BioAssay.
For some assays here: Potency and affinity values are given separately. The source made the active and inactive calls. Unless noted, how the calls were made is not given here.

Assays:
[1] = antimalarial activity against Dd2 strain (AID 2302;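 active means growth inhibition above 50% at the single 2 µM test dose, taken to imply half-maximal potency below 2 µM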;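 further: 0% = DMSO untreated growth and 100% = chloroquine plus artemisinin killed control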); settings: P. falciparum Dd2 in RBCs, LDH growth readout, 72 h; at 2 µM; hits give high values
[2] = HepG2 cytotoxicity, primary screen, cytotoxicity control for P. falciparum antimalarial project, cell-based, ATP luminescence (AID 2303;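 active means inhibition above 50%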;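 further: 0% = DMSO wells and 100% = digitonin-killed cells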); settings: HepG2 viability, 24-48 h, at 10 µM, hits give high values
[3] = biological target: L-lactate dehydrogenase (Plasmodium falciparum (isolate CDC / Honduras)) (UniProt Q27743); test: PfLDH activity inhibition – cell lysate, 3D7 strain, counter-screen for P. falciparum growth inhibition project (AID 2304);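 further: 0% = vehicle and 100% = reference inhibitor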; settings: P. falciparum 3D7 crude extract, LDH APAD/NBT absorbance; at 2 µM; hits give high values
[4] = inhibition of 3D7 malaria parasite growth – strain 3D7 (AID 2306);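 further: 0% = DMSO wells and 100% = chloroquine plus artemisinin control wells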; settings: P. falciparum 3D7 erythrocytic growth, LDH absorbance, 72 h; at 2 µM; hits give high values
[5] = biological target: Calcium-dependent protein kinase 1 (Plasmodium falciparum (isolate 3D7)) (UniProt P62344); test: PfCDPK1 kinase inhibitors, biochemical, TCAMS library (AID 1159585; cut-off not given, nearly all actives have IC50 up to about 0.98 µM;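 further: inhibitors leave more ATP so luminescence rises with inhibition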); settings: recombinant PfCDPK1, Kinase-Glo ATP depletion luminescence
[6] = biological target: Plasmodium falciparum protein kinase 6 (PK6, PF3D7_1337100) (UniProt Q8IDW1); test: PfPK6 kinase inhibitors, biochemical, TCAMS library (AID 1159586); settings: recombinant PfPK6, Kinase-Glo ATP depletion luminescence
[7] = biological target: Protein kinase 7 (PK7), Plasmodium falciparum 3D7 (PF3D7_0213400) (UniProt Q7YTF7); test: inhibition of Plasmodium PK7 catalytic activity – biochemical, TCAMS antimalarial set, Kinase-Glo luminescence (AID 1159587); settings: recombinant PfPK7, Kinase-Glo ATP depletion luminescence
[8] = biological target: Calcium-dependent protein kinase 4 (Plasmodium falciparum (isolate 3D7)) (UniProt Q8IBS5); test: PfCDPK4 kinase inhibitors, biochemical, TCAMS library (AID 1159588; cut-off not given, nearly all actives have IC50 up to about 0.91 µM); settings: recombinant PfCDPK4, Kinase-Glo ATP depletion luminescence
Calcium-dependent protein kinase 4 (Plasmodium falciparum (isolate 3D7)), sequence (Q8IBS5 whole entry, looked up): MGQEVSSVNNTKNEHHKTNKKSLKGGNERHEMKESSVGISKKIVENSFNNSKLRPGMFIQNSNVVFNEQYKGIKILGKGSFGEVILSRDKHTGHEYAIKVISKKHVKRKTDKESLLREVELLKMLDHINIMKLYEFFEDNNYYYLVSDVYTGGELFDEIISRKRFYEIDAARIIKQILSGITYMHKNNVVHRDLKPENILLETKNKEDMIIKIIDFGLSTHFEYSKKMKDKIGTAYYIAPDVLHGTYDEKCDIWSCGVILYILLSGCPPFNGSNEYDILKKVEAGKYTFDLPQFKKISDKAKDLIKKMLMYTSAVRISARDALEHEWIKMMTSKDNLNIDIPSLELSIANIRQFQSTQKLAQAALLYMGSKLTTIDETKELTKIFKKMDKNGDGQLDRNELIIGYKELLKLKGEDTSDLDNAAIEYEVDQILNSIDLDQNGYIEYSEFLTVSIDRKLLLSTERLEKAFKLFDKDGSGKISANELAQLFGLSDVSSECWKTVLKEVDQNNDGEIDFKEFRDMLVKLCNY

L-lactate dehydrogenase (Plasmodium falciparum (isolate CDC / Honduras)), sequence (Q27743 whole entry, looked up): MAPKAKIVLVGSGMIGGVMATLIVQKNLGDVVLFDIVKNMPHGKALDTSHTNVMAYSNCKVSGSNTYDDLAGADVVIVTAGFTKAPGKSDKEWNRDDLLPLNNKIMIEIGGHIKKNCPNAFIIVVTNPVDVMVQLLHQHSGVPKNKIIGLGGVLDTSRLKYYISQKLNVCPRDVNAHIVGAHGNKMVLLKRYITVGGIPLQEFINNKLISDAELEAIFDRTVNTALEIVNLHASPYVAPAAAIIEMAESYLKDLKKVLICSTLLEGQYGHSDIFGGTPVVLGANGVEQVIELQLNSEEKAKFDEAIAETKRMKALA
Protein kinase 7 (PK7), Plasmodium falciparum 3D7 (PF3D7_0213400), sequence (Q7YTF7 1-343): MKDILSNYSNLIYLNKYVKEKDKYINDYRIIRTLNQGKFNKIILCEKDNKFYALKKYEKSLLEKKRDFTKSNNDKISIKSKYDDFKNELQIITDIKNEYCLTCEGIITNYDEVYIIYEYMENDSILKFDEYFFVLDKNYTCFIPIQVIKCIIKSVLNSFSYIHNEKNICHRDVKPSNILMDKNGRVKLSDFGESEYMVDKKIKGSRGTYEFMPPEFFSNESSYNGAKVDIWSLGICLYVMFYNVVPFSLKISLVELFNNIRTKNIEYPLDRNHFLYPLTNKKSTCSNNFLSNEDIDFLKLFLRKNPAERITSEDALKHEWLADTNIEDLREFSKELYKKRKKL
Plasmodium falciparum protein kinase 6 (PK6, PF3D7_1337100), sequence (Q8IDW1 1-305): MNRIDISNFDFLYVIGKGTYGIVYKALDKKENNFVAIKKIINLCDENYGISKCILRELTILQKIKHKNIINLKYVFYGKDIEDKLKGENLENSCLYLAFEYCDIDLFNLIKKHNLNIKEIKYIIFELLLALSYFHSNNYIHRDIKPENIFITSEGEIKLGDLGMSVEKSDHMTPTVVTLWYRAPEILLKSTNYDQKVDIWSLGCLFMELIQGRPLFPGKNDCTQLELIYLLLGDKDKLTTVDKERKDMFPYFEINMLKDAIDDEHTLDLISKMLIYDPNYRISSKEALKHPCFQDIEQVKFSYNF
Calcium-dependent protein kinase 1 (Plasmodium falciparum (isolate 3D7)), sequence (P62344 whole entry, looked up): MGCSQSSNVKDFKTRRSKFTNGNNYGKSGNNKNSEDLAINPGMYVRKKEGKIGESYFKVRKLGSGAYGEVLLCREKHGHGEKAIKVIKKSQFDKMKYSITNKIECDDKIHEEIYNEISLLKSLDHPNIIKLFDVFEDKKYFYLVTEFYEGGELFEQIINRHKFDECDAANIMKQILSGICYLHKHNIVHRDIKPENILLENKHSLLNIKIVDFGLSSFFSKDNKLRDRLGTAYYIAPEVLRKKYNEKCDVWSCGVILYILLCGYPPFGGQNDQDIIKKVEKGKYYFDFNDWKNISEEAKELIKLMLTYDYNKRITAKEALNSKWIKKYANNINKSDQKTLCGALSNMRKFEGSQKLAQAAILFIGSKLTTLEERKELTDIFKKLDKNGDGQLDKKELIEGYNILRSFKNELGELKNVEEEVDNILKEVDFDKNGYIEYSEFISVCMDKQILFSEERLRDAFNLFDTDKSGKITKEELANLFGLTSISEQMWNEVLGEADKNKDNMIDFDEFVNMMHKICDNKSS

COCCNCc1ccc(-c2ccc(CNC3CCN(Cc4ccccc4)CC3)cc2)cc1
inactive: inhibition [2] 22% | inhibition [3] -4% | outcome [5] | outcome [6] | outcome [7] | outcome [8]
active: growth inhibition [1] 61% | growth inhibition [4] 100%

CCCC(N)C(=O)NC1CCN(c2c(F)c(N)c3c(=O)c(C(=O)O)cn4c3c2Oc2ccccc2-4)C1 (stereo not given)
inactive: inhibition [3] -5% | outcome [5] | outcome [6] | outcome [7] | outcome [8]
active: growth inhibition [1] 98% | inhibition [2] 66% | growth inhibition [4] 98%

Cn1nc(-c2ccc(Cl)cc2)c2cc(C(=O)NCCN3CCOCC3)sc21
inactive: growth inhibition [1] 29% | inhibition [2] 21% | inhibition [3] -8% | outcome [5] | outcome [6] | outcome [7] | outcome [8]
active: growth inhibition [4] 97%

COc1ccc(-c2c(C(F)(F)F)nn(C)c2NC(=O)Nc2ccc(F)cc2F)cc1
active: growth inhibition [1] 99% | growth inhibition [4] 101%
inactive: inhibition [2] 8% | inhibition [3] -4% | outcome [5] | outcome [6] | outcome [7] | outcome [8]

N#Cc1c(N)n(CCc2ccc(F)cc2)c2nc3ccccc3nc12
inactive: growth inhibition [1] 36% | inhibition [2] 8% | inhibition [3] -1% | outcome [5] | outcome [6] | outcome [7] | outcome [8]
active: growth inhibition [4] 92%

N#CCCN1CCN(Cc2cccc(-c3ccc(-c4nc5ccccc5[nH]4)s3)c2)CC1
active: growth inhibition [4] 96%
inactive: growth inhibition [1] 8% | inhibition [2] 48% | inhibition [3] -4% | outcome [5] | outcome [6] | outcome [7] | outcome [8]

CCNC[C@@H](O)[C@H](Cc1ccccc1)NC(=O)c1cc2c3c(c1)c(CC)cn3CCS(=O)(=O)N2C
inactive: inhibition [2] 0% | inhibition [3] -4% | outcome [5] | outcome [6] | outcome [7] | outcome [8]
active: growth inhibition [1] 65% | growth inhibition [4] 99%

O=C(Nc1cccc(Oc2ccccc2)c1)N[C@H]1CCN(Cc2ccc(OCCCN3CCCCC3)cc2)C1
inactive: inhibition [3] -2% | outcome [5] | outcome [6] | outcome [7] | outcome [8]
active: growth inhibition [1] 70% | inhibition [2] 94% | growth inhibition [4] 101%

CN(C)CCc1coc2ccc(C(=O)Nc3ccc(-c4ccc(O)cc4)cc3)cc12
active: growth inhibition [4] 101%
inactive: growth inhibition [1] 40% | inhibition [2] 28% | inhibition [3] -3% | outcome [5] | outcome [6] | outcome [7] | outcome [8]

O=C(Nc1cccc(-c2cccc(-c3nc4ccc(F)cc4[nH]3)c2)c1)c1ccoc1
inactive: growth inhibition [1] 35% | inhibition [2] 36% | inhibition [3] 5% | outcome [5] | outcome [6] | outcome [7] | outcome [8]
active: growth inhibition [4] 98%

O=C(NCCN1CCOCC1)c1ccc(O)c(-c2cccc(C(F)(F)F)c2)c1
active: growth inhibition [4] 95%
inactive: growth inhibition [1] 48% | inhibition [2] -1% | inhibition [3] 3% | outcome [5] | outcome [6] | outcome [7] | outcome [8]

CC(C)(C)C(=O)Oc1ccc(CC2NCCc3cc(OC(=O)C(C)(C)C)c(OC(=O)C(C)(C)C)cc32)cc1OC(=O)C(C)(C)C (stereo not given)
active: growth inhibition [1] 96% | growth inhibition [4] 97%
inactive: inhibition [2] 3% | inhibition [3] 5% | outcome [5] | outcome [6] | outcome [7] | outcome [8]

CC[C@H]1CN2CCc3c([nH]c4ccccc34)[C@@H]2C[C@@H]1CC1c2cc(OC)c(OC)cc2CCN1C (stereo not given in full)
inactive: growth inhibition [1] 45% | inhibition [2] 31% | inhibition [3] 5% | outcome [5] | outcome [6] | outcome [7] | outcome [8]
active: growth inhibition [4] 85%

O=C(NC1CCC1)C1CCN(C(c2ccc(Cl)cc2)c2ccc(Cl)cc2)CC1
active: growth inhibition [1] 70% | growth inhibition [4] 95%
inactive: inhibition [2] 6% | inhibition [3] 8% | outcome [5] | outcome [6] | outcome [7] | outcome [8]

Brc1cc(CNCCCNc2nc3ccccc3[nH]2)sc1Br
inactive: growth inhibition [1] 21% | inhibition [2] 10% | inhibition [3] 8% | outcome [5] | outcome [6] | outcome [7] | outcome [8]
active: growth inhibition [4] 100%

N#Cc1cccc(C(=O)NC2CCN(CCCCCNC(=O)/C=C/c3ccc(Cl)c(Cl)c3)CC2)c1
inactive: growth inhibition [1] -1% | inhibition [2] 11% | inhibition [3] -9% | outcome [5] | outcome [6] | outcome [7] | outcome [8]
active: growth inhibition [4] 103%

COc1ccc(CC(=O)Nc2ccc(Nc3nc(C)cc(N4CCCC4)n3)cc2)cc1
active: growth inhibition [1] 65% | inhibition [2] 56% | growth inhibition [4] 101%
inactive: inhibition [3] -1% | outcome [5] | outcome [6] | outcome [7] | outcome [8]

COc1ccc(CCNCCCCCNCCc2ccc(Cl)cc2)cc1OC
active: growth inhibition [4] 101%
inactive: growth inhibition [1] -2% | inhibition [2] 32% | inhibition [3] -11% | outcome [5] | outcome [6] | outcome [7] | outcome [8]

CC1(C)N=C(N)N=C(N)N1OCCc1ccc(N)cc1
active: growth inhibition [1] 95% | inhibition [2] 65% | growth inhibition [4] 93%
inactive: inhibition [3] -6% | outcome [5] | outcome [6] | outcome [7] | outcome [8]

Cc1ccc(C2CCN(CCCCNC(=O)c3ccc(-c4ccc(C(F)(F)F)cc4)cc3)CC2)c(O)c1
active: inhibition [2] 92% | growth inhibition [4] 100%
inactive: growth inhibition [1] 49% | inhibition [3] -2% | outcome [5] | outcome [6] | outcome [7] | outcome [8]

NC(=O)c1cccc(C(=O)Nc2cccc(-c3ccc(-c4nc5ccc(C(F)(F)F)cc5[nH]4)cc3)c2)c1
inactive: inhibition [3] -1% | outcome [5] | outcome [6] | outcome [7] | outcome [8]
active: growth inhibition [1] 78% | inhibition [2] 83% | growth inhibition [4] 100%

OCCN1CCN(Cc2ccc(-c3ccc(-c4nc5ccc(F)cc5[nH]4)cc3)cc2)CC1
active: growth inhibition [1] 99% | growth inhibition [4] 101%
inactive: inhibition [2] 33% | inhibition [3] -5% | outcome [5] | outcome [6] | outcome [7] | outcome [8]

c1ccc(Oc2ccc(Nc3nc(NCCc4cnc[nH]4)nc(NC4CCCC4)n3)cc2)cc1
inactive: growth inhibition [1] 23% | inhibition [2] -5% | inhibition [3] 6% | outcome [5] | outcome [6] | outcome [7] | outcome [8]
active: growth inhibition [4] 97%

CNCCNCc1ccc(-c2ccc(-c3nc4ccc(C(F)(F)F)cc4[nH]3)s2)cc1
inactive: inhibition [2] 30% | inhibition [3] -2% | outcome [5] | outcome [6] | outcome [7] | outcome [8]
active: growth inhibition [1] 100% | growth inhibition [4] 99%

c1ccc(-c2cccnn2)cc1
inactive: growth inhibition [1] 6% | inhibition [2] -7% | inhibition [3] 0% | outcome [5] | outcome [6] | outcome [7] | outcome [8]
active: growth inhibition [4] 98%

CC(=O)Nc1ncc(C(=O)Nc2cccc(-c3cccc(-c4nc5ccc(C(F)(F)F)cc5[nH]4)c3)c2)s1
inactive: inhibition [3] 3% | outcome [5] | outcome [6] | outcome [7] | outcome [8]
active: growth inhibition [1] 99% | inhibition [2] 76% | growth inhibition [4] 101%

CCOC(=O)c1c(NC(=O)c2ccccc2)sc2c(O)c(CN(CC)CC)ccc12
active: growth inhibition [1] 100% | growth inhibition [4] 100%
inactive: inhibition [2] 9% | inhibition [3] 4% | outcome [5] | outcome [6] | outcome [7] | outcome [8]

O=C(Nc1ccc2nccc(N3CCN4CCC[C@H]4C3)c2c1)c1ccc(Cl)c(Cl)c1
inactive: inhibition [2] 18% | inhibition [3] -8% | outcome [5] | outcome [6] | outcome [7] | outcome [8]
active: growth inhibition [1] 98% | growth inhibition [4] 101%

COc1ccc(C(=O)C2CCN(CCCCNC(=O)c3ccc(NC(=O)c4cc(Cl)cc(Cl)c4)cc3)CC2)cc1
active: growth inhibition [1] 84% | growth inhibition [4] 100%
inactive: inhibition [2] 35% | inhibition [3] 5% | outcome [5] | outcome [6] | outcome [7] | outcome [8]

CCOc1ccccc1NC(=O)C(Sc1nc(C)cc(C)c1C#N)c1ccccc1 (stereo not given)
active: growth inhibition [1] 98% | growth inhibition [4] 99%
inactive: inhibition [2] -1% | inhibition [3] -3% | outcome [5] | outcome [6] | outcome [7] | outcome [8]

N#Cc1ccc(Sc2nnc(-c3ccccc3Cl)n2CC2CCCCC2)cc1[N+](=O)[O-]
active: growth inhibition [4] 85%
inactive: growth inhibition [1] 34% | inhibition [2] 30% | inhibition [3] 1% | outcome [5] | outcome [6] | outcome [7] | outcome [8]

O=C(Nc1ccc(F)c(F)c1)c1ccc(CN2CCCN(Cc3cccc(F)c3)CC2)cc1
inactive: growth inhibition [1] 12% | inhibition [3] -6% | outcome [5] | outcome [6] | outcome [7] | outcome [8]
active: inhibition [2] 51% | growth inhibition [4] 83%

Cc1ccccc1C1CCN(C2CCC(NC(=O)/C=C/c3cc(F)ccc3F)CC2)CC1 (stereo not given)
active: growth inhibition [4] 85%
inactive: growth inhibition [1] 36% | inhibition [2] 47% | inhibition [3] -2% | outcome [5] | outcome [6] | outcome [7] | outcome [8]

CCOc1ccc2nc3cc([N+](=O)[O-])ccc3c(N)c2c1
inactive: inhibition [3] 3% | outcome [5] | outcome [6] | outcome [7] | outcome [8]
active: growth inhibition [1] 100% | inhibition [2] 67% | growth inhibition [4] 99%

CN(Cc1ccccc1)C1CCN(c2cc(NC(=O)c3cccc(F)c3)ccn2)CC1
inactive: growth inhibition [1] 3% | inhibition [2] 2% | inhibition [3] -2% | outcome [5] | outcome [6] | outcome [7] | outcome [8]
active: growth inhibition [4] 93%

O=c1cc(NCCC2CC=CCN2Cc2ccc(Cl)c(Cl)c2)[nH]c2ccccc12 (stereo not given)
active: growth inhibition [1] 77% | growth inhibition [4] 94%
inactive: inhibition [2] 7% | inhibition [3] 4% | outcome [5] | outcome [6] | outcome [7] | outcome [8]

Cn1nccc1C(=O)NCCNCc1cccc(-c2ccc(-c3nc4ccc(C(F)(F)F)cc4[nH]3)cc2)c1
active: growth inhibition [1] 98% | inhibition [2] 51% | growth inhibition [4] 102%
inactive: inhibition [3] -1% | outcome [5] | outcome [6] | outcome [7] | outcome [8]

C#CCCC(=O)Nc1cccc(-c2cccc(-c3nc4ccc(C(F)(F)F)cc4[nH]3)c2)c1
inactive: growth inhibition [1] 45% | inhibition [2] 14% | inhibition [3] -4% | outcome [5] | outcome [6] | outcome [7] | outcome [8]
active: growth inhibition [4] 90%

O=C(Cc1cnc[nH]1)Nc1ccc(-c2cccc(-c3nc4ccc(C(F)(F)F)cc4[nH]3)c2)cc1
inactive: inhibition [2] 20% | inhibition [3] -8% | outcome [5] | outcome [6] | outcome [7] | outcome [8]
active: growth inhibition [1] 95% | growth inhibition [4] 101%

Cc1ccc(NC(=O)Nc2ccc(Cl)c(C(F)(F)F)c2)cc1-c1ccc(C(=O)NCCN2CCOCC2)cc1
active: inhibition [2] 52% | growth inhibition [4] 98%
inactive: growth inhibition [1] 31% | inhibition [3] 0% | outcome [5] | outcome [6] | outcome [7] | outcome [8]
